Out of some 330,000 compounds screened, about 5,800 (1.8%) were called active. For the sample, actives were picked, then their nearest neighbours and some compounds at random. Values without a mark were called inactive.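 How the source made its calls: active means inhibition above about 50% at the single tested dose (limit read from the data); inactive means the rest.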
Target: Sentrin-specific protease 6 (Homo sapiens) (UniProt Q9GZR1)
Experiment: SENP6 protease inhibitors, primary screen, biochemical, luminescence, uHTS (AID 2599);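 further: plate controls were DMSO wells with enzyme for no effect and DMSO wells lacking enzyme for full effect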
Details: Recombinant SENP6 catalytic domain, aminoluciferin luminescence; at 10 µM; active compounds read high

Sequence of Sentrin-specific protease 6 (Homo sapiens) (Q9GZR1 628-1112 limits assumed): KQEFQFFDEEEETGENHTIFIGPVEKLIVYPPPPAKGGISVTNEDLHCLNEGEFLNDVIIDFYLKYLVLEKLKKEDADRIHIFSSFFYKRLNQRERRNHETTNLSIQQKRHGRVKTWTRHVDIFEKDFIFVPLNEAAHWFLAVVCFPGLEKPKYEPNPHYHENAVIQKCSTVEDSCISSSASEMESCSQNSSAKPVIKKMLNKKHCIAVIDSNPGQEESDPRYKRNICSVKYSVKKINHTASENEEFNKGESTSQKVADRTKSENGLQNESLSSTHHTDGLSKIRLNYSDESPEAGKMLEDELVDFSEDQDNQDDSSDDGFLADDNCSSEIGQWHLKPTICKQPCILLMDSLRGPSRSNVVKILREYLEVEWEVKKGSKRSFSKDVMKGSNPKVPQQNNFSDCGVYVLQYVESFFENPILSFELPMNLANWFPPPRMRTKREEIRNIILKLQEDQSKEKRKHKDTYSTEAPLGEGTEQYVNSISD

Row | SMILES | inhibition
1 | CCOC(=O)c1cnc2[nH]c3ccccc3n2c1=O | 83% (active)
2 | COc1ccc(NC(=O)Nc2cccc3cccnc23)cc1 | 80.7% (active)
3 | Cc1ccccc1C(OCCN(C)C)C1CCCCC1 (stereo not drawn) | -10.8%
4 | COc1ccc2oc(C(=O)NCc3ccco3)c(C)c2c1 | -9.13%
5 | COc1ccc(C(C)NC(=S)NC2CCCCC2)cc1OC (stereo not drawn) | -13.2%
6 | CCOc1ccc(C(=O)Nc2cccc(SC)c2)cc1 | 91.4% (active)
7 | CN(C)C(=O)c1ccc(NC(=O)COC(=O)c2cc3c(s2)CCCCC3)cc1 | -9.42%
8 | CSc1cccc(NC(=S)N(C(C)C)C(C)c2ccccn2)c1 (stereo not drawn) | 4.01%
9 | CN(Cc1ccccc1)C(=O)C1CCCN(c2ncnc3c2nc2n3CCCCC2)C1 (stereo not drawn) | -17.3%
10 | CC(NC(=O)c1cccc(S(=O)(=O)N2CCc3ccccc3C2)c1)c1ccco1 (stereo not drawn) | -17.8%
11 | Cc1c(C(=O)NCCN(C)C)oc2ccc(S(=O)(=O)N3CCCC3)cc12 | 4.61%
12 | O=C(Nc1ccncc1)c1ccc([N+](=O)[O-])cc1Cl | -18.8%
13 | Cc1ccc2c(c1)N(C(=O)CCC(=O)N1CCc3ccccc3C1)CCO2 | 10.2%
14 | C=CCn1c(C)cc(C2=NNC(=NCC)SC2)c1C | 92.9% (active)
15 | O=C(Nc1ccncc1)c1cc2ccccc2o1 | 63.5% (active)
16 | COc1cc(N=Cc2c(O)c3ccccc3oc2=O)c(OC)cc1Cl | -7.87%
17 | Cc1ccc(NC(=O)CN2CCc3ccccc3C2)cc1 | -1.22%
18 | Cc1cc(C)cc(NC(=O)N2CCCCCCC2)c1 | -8.39%
19 | NC(=O)Cc1nc2scc(-c3ccc(Cl)cc3)c2c(=O)[nH]1 | -10.5%
20 | O=S(=O)(c1ccc(Br)cc1)N1CCC(c2nc3ccccc3[nH]2)CC1 | -3.25%
21 | CCC(C)Cn1c(O)cc2nn(-c3nc4ccccc4s3)c(=O)c-2c1C (stereo not drawn) | -3.5%
22 | CC(C)C(NS(=O)(=O)c1cccs1)C(=O)Nc1nc(C(C)(C)C)cs1 (stereo not drawn) | -11.7%
23 | Cc1ccc(O)c(CNc2nc3ccccc3n2C)c1 | 51.5% (active)
24 | Cc1ccccc1Nc1nc(-c2cccnc2)cs1 | 47.4%
25 | CC/C(=N\NC(=O)c1ccccc1Cl)c1ccc(Br)s1 | 3.9%
26 | CCN(CC)C(=O)CSc1ncnc2c1cnn2-c1ccccc1 | 22.4%
27 | Cc1cccc(OCCC(=O)Nc2ccccc2C(N)=O)c1 | -32.4%

Row | SMILES | inhibition
28 | Cc1ccc(S(=O)(=O)N(c2cccc(C)c2)C2CCS(=O)(=O)C2)cc1 (stereo not drawn) | 7.06%
29 | Cc1ccnc(N2C(=O)c3ccc([N+](=O)[O-])cc3C2=O)c1 | -9.97%
30 | O=C(O)/C=C/C(=O)NNc1ccc([N+](=O)[O-])cc1 | 82.9% (active)
31 | COC(=O)c1c(CCl)noc1C(=O)NC(C)C | 15.8%
32 | Cc1cccc(NC(=O)CSc2nnc(CCCCCNC(=O)OC(C)(C)C)o2)c1C | 12.1%
33 | CCOC(=O)c1ccc(CS(=O)c2ccc(Cl)cc2)o1 (stereo not drawn) | -6.19%
34 | COc1ccc2[nH]c(C(=O)Nc3ccccc3Cl)cc2c1 | -36%
35 | O=C(Nc1ccccc1Cl)O/N=C(/c1ccccc1)c1ccccn1 | 5.09%
36 | CCCCOc1ccc(-c2ncc(C(=O)OCC)c(N)n2)cc1 | -8.7%
37 | CC(=O)Nc1ccccc1NC(=O)c1cc(C)cc(C)c1 | 3.76%
38 | COc1ccc(CNC(=O)COC(=O)c2c(C)nn(-c3ccccc3)c2C)cc1OC | -8.11%
39 | C(=N\Nc1ccc2ccccc2n1)/c1ccc2c(c1)OCO2 | 91.4% (active)
40 | Cc1cccc(-c2noc(-c3ccc(F)cc3)n2)c1 | 94.2% (active)
41 | CN(CC(=O)Nc1ccc(Cl)cc1)CC(=O)Nc1cccc2ccccc12 | -2.99%
42 | COc1ccc(CCNC(=O)C(=O)NCC2OCCN2S(=O)(=O)c2cccs2)cc1OC (stereo not drawn) | -6.36%
43 | COc1ccc(OCC(=O)Nc2ccc(NC(=O)c3ccco3)c(C)c2)cc1 | -34.6%
44 | Clc1ccccc1SCc1nc2ccccc2[nH]1 | 39.4%
45 | Cc1ccc(C(=O)O/N=C(\N)c2ccccn2)cc1Cl | 94.1% (active)
46 | Cc1cccc(C(=O)OCC(=O)Nc2ccc(F)cc2)c1 | -14%
47 | CN(CC(=O)Nc1ccc(Cl)cc1)C(=O)c1ccc(COc2ccccc2)cc1 | 18.3%
48 | CCN(CC)S(=O)(=O)c1ccc(C)c(NC(=O)COc2ccc(Br)cc2Cl)c1 | 9.17%
49 | Cc1cccc(CSc2nc3c(c(=O)n2C)SCC3)c1 | 21.2%
50 | N/C(=N\OC(=O)c1cc(-c2ccccc2)nc2ccccc12)c1ccncc1 | -23.3%
51 | CCCOc1ccc(N2C(=O)CC(N(CCc3ccc(S(N)(=O)=O)cc3)C(C)=O)C2=O)cc1 (stereo not drawn) | -12.7%
52 | Oc1cccc2ccc(/C=C/c3ccc(Br)s3)nc12 | 64.4% (active)
53 | CCOC(=O)C1(Cc2ccccc2C(F)(F)F)CCN(C(=O)c2cc(C)n(C)n2)CC1 | -1.7%

— PubChem BioAssay AID2599 (Sanford-Burnham Center for Chemical Genomics, 2010)
